Here are results for 89 molecules from PubChem BioAssay AID651725 (National Center for Advancing Translational Sciences (NCATS), 2012).

Screen size: about 360,000 compounds; about 2,000 (0.56%) were called active. Inconclusive results (about 2%) are left out. Cut-off read from the data, not from the text of the source: active = activity change below about -65%; inconclusive = mostly about -30% to -63%; inactive = weaker than that. Only a selection was taken, and actives are over-represented in it overall.
% is set by controls: 0 for no effect and ±100 for the full control effect.

Chain of Homeobox protein SIX1 (Homo sapiens) + Protein phosphatase EYA2 (Homo sapiens) (O00167 whole entry, looked up): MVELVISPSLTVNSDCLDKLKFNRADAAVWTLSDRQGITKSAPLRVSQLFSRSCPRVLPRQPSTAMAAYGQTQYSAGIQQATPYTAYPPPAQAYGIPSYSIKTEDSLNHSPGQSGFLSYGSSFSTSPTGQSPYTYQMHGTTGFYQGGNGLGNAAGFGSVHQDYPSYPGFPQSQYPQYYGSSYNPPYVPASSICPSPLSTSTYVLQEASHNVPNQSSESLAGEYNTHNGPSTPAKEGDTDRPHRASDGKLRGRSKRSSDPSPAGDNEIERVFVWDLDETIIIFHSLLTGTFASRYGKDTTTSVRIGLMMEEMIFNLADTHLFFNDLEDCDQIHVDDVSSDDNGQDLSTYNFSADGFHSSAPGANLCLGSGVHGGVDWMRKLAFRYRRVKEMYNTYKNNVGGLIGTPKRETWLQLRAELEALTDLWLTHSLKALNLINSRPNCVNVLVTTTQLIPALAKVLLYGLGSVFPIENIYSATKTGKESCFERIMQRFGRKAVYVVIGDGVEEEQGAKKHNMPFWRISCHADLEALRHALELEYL
Chain of Homeobox protein SIX1 (Homo sapiens) + Protein phosphatase EYA2 (Homo sapiens) (Q15475 whole entry, looked up): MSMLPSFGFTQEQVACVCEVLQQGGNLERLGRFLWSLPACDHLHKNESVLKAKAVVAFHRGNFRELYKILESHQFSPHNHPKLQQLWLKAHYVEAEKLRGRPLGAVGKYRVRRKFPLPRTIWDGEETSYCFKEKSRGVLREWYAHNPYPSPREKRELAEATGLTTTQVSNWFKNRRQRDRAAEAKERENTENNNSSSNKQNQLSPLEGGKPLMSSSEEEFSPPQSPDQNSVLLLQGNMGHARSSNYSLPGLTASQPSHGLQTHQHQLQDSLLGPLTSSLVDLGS

The assay deals with Homeobox protein SIX1 (Homo sapiens) + Protein phosphatase EYA2 (Homo sapiens) (UniProt Q15475+O00167). The assay is described as follows: qHTS Assay for Inhibitors of the Six1/Eya2 Interaction. The note with it: AlphaScreen GST-Six1/His-Eya2 binding, biochemical; active compounds read low. In outline:
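Compounds are tested against tagged Six1 and Eya2 proteins bridged by glutathione donor and nickel acceptor beads; after a one-hour incubation at 37 °C without light, AlphaScreen emission is recorded.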
Background: In qHTS, concentration-response curves come from the screen itself.
Take `COc1ccc(C(=O)NNC(=O)c2cc(C)[nH]n2)cc1`: the activity change is 1.78% (inactive).
Regarding `O=S(=O)(c1ccc(F)cc1)N1CC=C(c2ccccc2)CC1`, the activity change was 11.2% (inactive).
Take `COCCNC(=O)C1C(=O)Nc2ccccc2C(=O)N1c1ccc2c(c1)OCCO2` (centres undefined): the activity change was 7.33% (inactive).
For the molecule `Cc1ccccc1CN1C(=O)CSCC1(C)C(=O)Nc1c(C)cccc1C` (centres undefined), the activity change is -3.18% (inactive).
In the case of `Cc1nc2ccccc2n1CC(=O)N/N=C/c1cccs1`, the activity change is -11.4% (inactive).
Turning to `Cc1nccn1-c1ccc(NC(=O)[C@H]2O[C@@H](n3ccc(=O)[nH]c3=O)[C@H](O)[C@@H]2O)cc1`, the activity change is 1.11% (inactive).
Regarding `CNc1[nH]ncc1[N+](=O)[O-]`, the activity change was -66.5% (active).
`Cc1nc(N=C(N)N)nc2c(C)cccc12`: the activity change was -72.7% (active).
`Cc1nc2ccccc2nc1N/N=C/c1ccc(O)cc1O`: the activity change is -69.1% (active).
Regarding `Cc1ccc(-n2ncc3c(Nc4cccc(C(=O)O)c4)ncnc32)cc1`, the activity change is -66.4% (active).
For `COc1ccc(NC(=O)C(c2ccncc2)n2c(=O)c(-c3cc4ccccc4[nH]3)nc3ccccc32)cc1` (centres undefined), the activity change was 18.4% (inactive).
As for `O=[N+]([O-])c1cccc(S(=O)(=O)NCc2ccccn2)c1`, the activity change is -5.71% (inactive).
As for `O=C(C[C@H]1CC[C@H]2[C@@H](COC[C@H](O)CN2C(=O)c2ccccn2)O1)N1CCN(c2ccccc2)CC1`, the activity change was -7.33% (inactive).
Regarding `COc1ccc2c(c1)CCCO[C@]21O[C@H](CCO)C[C@H](O)[C@H]1O`, the activity change was 6.3% (inactive).
Turning to `Cn1c(N)c(C(=O)COC(=O)c2ccc3ccccc3c2)c(=O)n(C)c1=O`, the activity change is -0.607% (inactive).
On to `O=C(OCN1C(=O)c2ccccc2C1=O)/C(=C\c1ccco1)NC(=O)c1ccccc1`, for which the activity change was -1.79% (inactive).
As to `CCOC(=O)N1CCN(C(c2cccnc2)c2ccc3cccnc3c2O)CC1` (centres undefined), the activity change was -88.9% (active).
Turning to `Cc1cccc(C)c1NC(=O)C(c1ccc(C(F)(F)F)cc1)n1c(=O)c(-c2ccco2)nc2ccccc21` (centres undefined), the activity change was -0.0756% (inactive).
Then `Cc1ccc(-n2c(SCC(=O)NCCC3=CCCCC3)nc3n[nH]c(C)c3c2=N)cc1Cl`, with -17.6% (inactive).
Regarding `Cc1ccc(S(=O)(=O)NC2CCCCCC2)cc1`, the activity change was 8.84% (inactive).
For the molecule `CCCCCCCCN1C(=O)[C@H](CC(=O)NCc2cccc3ccccc23)C[C@@]2(C(=O)OC)CCCCC=C12`, the activity change was 0.0747% (inactive).
Turning to `O=C1c2cccc3cccc(c23)C(=O)N1CCCCCc1n[nH]c(=S)o1`, the activity change is -80.1% (active).
`CC(C)(C)C(=O)c1c(N)[nH]c(C(=O)c2ccccc2)c1-c1ccc(F)cc1`: the activity change was -8.67% (inactive).
For the molecule `Cc1cc(OCc2cc(C(=O)NCc3cc(C(C)C)no3)no2)cc(C)c1Cl`, the activity change is 14% (inactive).
Then `CC(C)C1Cc2[nH][nH]c(=O)c2C(c2ccc(Cl)cc2)O1` (centres undefined), with -11.7% (inactive); and `O=C(CN1C(=O)C2C3C=CC(C3)C2C1=O)Nc1nc(-c2ccccn2)cs1` (centres undefined), with -80.4% (active).
As for `Cc1cc(OCc2ccc(C(=O)Nc3ccc(C(=O)O)cc3)o2)ccc1Cl`, the activity change was -9.21% (inactive).
With `O=C(CN1C(=O)c2cccc3cccc(c23)C1=O)N1CCCCC1`, the activity change was 2.22% (inactive).
Regarding `CC(C)OC(=O)CC(=O)CC(O)c1cccc([N+](=O)[O-])c1` (centres undefined), the activity change was -3.63% (inactive).
Then `CCCCCCCCN1C(=O)[C@H](CC(=O)NCC23CC4CC(CC(C4)C2)C3)C[C@@]2(C(=O)OC)CCCCC=C12`, with -0.139% (inactive).
The result for `COC(=O)[C@@]12C[C@@H](CC(=O)NCc3cccc(C(F)(F)F)c3)C(=O)N(Cc3ccco3)C1=CCC(C)(C)C2` reads -8.64% (inactive); that for `CCC(C(=O)NCc1ccccc1)n1c(Cc2cc(F)cc(F)c2)nc2ccccc21` (centres undefined), -0.68% (inactive).
For the molecule `C/C(=N/Nc1ccc(Cl)cc1)c1cnnc(-c2ccccc2)n1`, the activity change is 9.69% (inactive).
For the molecule `Cc1ccc(S(=O)(=O)N[C@H](CO)C(C)C)cc1`, the activity change is 4.31% (inactive).
The result for `CCC1OC(C2CC2)CC2=C1C(=O)OC(C)(C)O2` (centres undefined) reads -0.697% (inactive).
Consider `CCCCc1c(-c2ccc(Br)cc2)ncn1CCc1ccccc1OC`, for which the activity change is -13.5% (inactive).
In the case of `COc1cc(N2CCCC2)c(OC)cc1/C=C(/C#N)c1cccc(Br)c1`, the activity change was -67% (active).
On to `CCOC(=O)[C@]12CCC=C1N(Cc1ccco1)C(=O)[C@H](CC(=O)N1CCSCC1)C2`, for which the activity change is 13% (inactive).
For `Cn1cnc(S(=O)(=O)N2C[C@@H](O)COC[C@@H]3O[C@H](CC(=O)NC4CCC4)CC[C@H]32)c1`, the activity change was -0.831% (inactive).
The result for `O=c1/c(=C/c2ccc(CNS(=O)(=O)c3ccccc3)o2)sc2n1CCN=2` reads -74.2% (active); that for `CC(C)NC(=O)C(=O)NCCCOC(C)C`, 7.72% (inactive); that for `CCOc1cc(/C=N/NC(=O)c2cccc(S(=O)(=O)N3CCOCC3)c2)ccc1OCC(=O)N(C)C`, -8.33% (inactive).
On to `CC(C)N1C(=O)c2ccccc2NC(=O)C1C(=O)NCc1cccs1` (centres undefined), for which the activity change is 0% (inactive).
With `O=C(/C=C/[C@H]1O[C@@H](n2cnc3c(NC(=O)c4ccccc4)ncnc32)[C@H](O)[C@@H]1O)NCc1ccccc1`, the activity change was -0.266% (inactive).
`Cc1cccc(C)c1NC(=O)C(c1cccc(F)c1)N1CCN(C)CC1` (centres undefined): the activity change was 1.36% (inactive).
With `Cn1c(CC(=O)Nc2ccccc2)nnc1SCC(=O)c1ccccc1`, the activity change is 3.83% (inactive).
As for `COC(=O)C[C@H]1C=C[C@H](NC(=O)c2ccc(F)cc2)[C@@H](CO)O1`, the activity change is 7.11% (inactive).
Then `COc1ccc(Cc2nnc(SCC(=O)Nc3ccc(C)c(Cl)c3)[nH]c2=O)cc1`, with 6.59% (inactive); and `Cc1cc(NC(=O)CSc2nnc(-c3ccc(Cl)s3)o2)no1`, with -86.8% (active); and `COCCNC(=O)CCCn1c(=O)c2ccccc2n(Cc2cccc([N+](=O)[O-])c2)c1=O`, with 4.87% (inactive).
As to `CCCCOCCCNC(=O)C[C@@H]1C[C@@]2(C(=O)OC)CCCCC=C2N(CCC2=CCCCC2)C1=O`, the activity change was -2.51% (inactive).
As for `CC(=O)N1c2ccc(S(=O)(=O)N3CCC(C(=O)NCc4ccc(F)cc4)CC3)cc2CC1C` (centres undefined), the activity change is -0.504% (inactive).
As to `COc1cccc(CN(C)C(=O)CC[C@H]2O[C@@H](n3cnc4c(NC(=O)c5ccccc5)ncnc43)[C@H](O)[C@@H]2O)c1`, the activity change was -3.33% (inactive).
Regarding `Cc1c(N=Nc2ccc(N(C)C)cc2)c(=O)n(-c2ccccc2)n1C`, the activity change was -7.33% (inactive).
For `Oc1ccc(/C=N/Nc2nc(-c3ccccc3F)nc3ccccc23)c(O)c1`, the activity change was -71.7% (active).
The result for `Cc1ccc(NC(=O)CSc2nn3c(=O)c(C)nnc3s2)cc1Cl` reads -81.7% (active); that for `COc1ccc(NC(=O)C/C(C)=N/NC(=O)c2cnccn2)cc1Cl`, -8.49% (inactive).
Turning to `CN(C)C=NC(=O)c1cccn1-c1ncc(C(F)(F)F)cc1Cl`, the activity change is 7.6% (inactive).
In the case of `Cc1ccc(S(=O)(=O)N(CC(=O)N/N=C/c2ccc(F)cc2)c2cccc3cccnc23)cc1`, the activity change was -0.495% (inactive).
The result for `CCC(C(=O)NC(C)(C)C)n1c(-c2ccccc2)nc2ccccc21` (centres undefined) reads 2.19% (inactive); that for `COc1ccc(CCn2c(=N)c(C(=O)NCc3ccco3)cc3c(=O)n4cccc(C)c4nc32)cc1`, -68.6% (active).
As for `O=C1CCN(CCCc2ccccc2)CCN1CCO`, the activity change was -23.5% (inactive).
Then `COC(=O)[C@]12CCCCC=C1N(Cc1ccco1)C(=O)[C@H](CC(=O)NCCCCc1ccccc1)C2`, with -13.7% (inactive).
`Oc1ccc(N=Nc2nccs2)c(O)c1`: the activity change is -77.5% (active).
The result for `O=C(NCCOc1ccccc1)c1ccccc1F` reads 6.38% (inactive); that for `O=C1Nc2ccccc2-n2nnnc2C1N1CCN(c2cccc(C(F)(F)F)n2)CC1` (centres undefined), 0.68% (inactive); that for `Cc1cc(C)c(S(=O)(=O)NN=C2c3ccccc3[C@H]3Cc4csc[n+]4[C@@H]23)c(C)c1`, -12.5% (inactive).
The result for `O=C1OCCOC2CCCc3oc(-c4ccccc4)c1c32` (centres undefined) reads -10.5% (inactive).
`C=CCC[C@H](CCCCC)OC(=O)/C=C/[C@H](O)[C@@H](O)C[C@@H](O)CC=C`: the activity change was 9.69% (inactive).
`CCCCCNC(=O)C(c1ccc(OC)cc1)n1c(=O)c(-c2ccccc2)nc2ccccc21` (centres undefined): the activity change was 5.06% (inactive).
Then `Nc1ncnc2c1ncn2[C@@H]1O[C@H](CNCc2cccn2-c2nccs2)[C@@H](O)[C@H]1O`, with 0.147% (inactive).
Consider `COc1ccccc1C(=O)NCCC(=O)N(C)Cc1cccnc1`, for which the activity change is 6.46% (inactive).
In the case of `O=C1NC[C@H](CCCCN2C[C@H](Cc3ccc(O)cc3)N(CC3CCCCC3)C(=O)C2=O)N(CCc2ccccc2)C1=O`, the activity change was 3.83% (inactive).
Consider `O=C(Nc1ccc(C(=O)O)cc1)/C(=C/c1ccc([N+](=O)[O-])cc1)NC(=O)c1ccccc1`, for which the activity change is -4.68% (inactive).
As to `COc1cc(C(=O)Nc2ncccc2C)ccc1OCC(=O)N1CCOCC1`, the activity change was 7.15% (inactive).
Then `Clc1ccc(-c2nc3ccccn3c2CN2CCSCC2)cc1`, with -7.53% (inactive); and `Cc1ccc(S(=O)(=O)n2oc(=O)c(C3CCCCC3)c2N)cc1`, with -78.3% (active); and `O=C(CSc1nc2ccccc2o1)N/N=C/c1ccccc1C(=O)O`, with -67.9% (active).
Take `Cc1n[nH]c(=O)nc1N/N=C/c1cccs1`: the activity change was -90.5% (active).
As to `CC(C)CCNC(=O)C(C)N(C(=O)Cn1nnc(-c2ccc(F)cc2)n1)C1CCCC1` (centres undefined), the activity change is 4.65% (inactive).
As to `CCOc1cccc(/C=N/NC(=S)NCCN2CCOCC2)c1O`, the activity change was -92.1% (active).
For `S=c1nc2ccccc2c2nc(-c3cccnc3)[nH]n12`, the activity change was -8.27% (inactive).
With `O=C(Cc1ccc(Cl)cc1)c1ccccc1`, the activity change was 4.47% (inactive).
Then `CCOC(=O)[C@]12CCCC=C1N(CCC1=CCCCC1)C(=O)[C@H](CC(=O)NCCCOC)C2`, with -3.1% (inactive); and `COc1cccc(-n2c(SCC(=O)NC3CCCCC3)nc3n[nH]c(C)c3c2=N)c1`, with -66.7% (active).
The result for `Brc1ccccc1/C=N/Nc1nc2ccccc2o1` reads -4.05% (inactive); that for `Cc1cccc(NC(=O)c2cc(N3C(=O)CCC3=O)ccc2Cl)n1`, 3.08% (inactive).
The result for `Nc1c(C(=O)c2cccs2)sc2nsc(SCCN3CCCCC3)c12` reads 19.7% (inactive); that for `COc1ccc(CC(=O)Nc2ccccc2NC(=O)c2ccco2)cc1OC`, -2.61% (inactive).
